From PubChem BioAssay (Tox21)
Inconclusive results are not listed. The source made the active and inactive calls. Unless noted, calls come from the whole dose curve; as a rule, active = well fitted curve in the direction sought with a large enough effect in the repeat runs; inconclusive = weak or mixed curves; inactive = no such curve, though single readings can be large; an effect the other way counts as inactive or inconclusive.

Key:
[1] = A CellTox Green Cytotoxicity Assay to monitor cytotoxicity in HepG2 cells - 0 hour (AID 1224882); note: nearly all actives have a fitted effect of over 35% in size
In short: (§1)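 HepG2 cells, 600/well, preincubated 5 h with CellTox Green dye, then exposed to Tox21 compounds in DMSO at 37 C for up to 40 h. Dead-cell DNA fluorescence read at the indicated time point.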

[2] = A CellTox Green Cytotoxicity Assay to monitor cytotoxicity in HepG2 cells - 32 hour (AID 1224883); note: nearly all actives have a fitted effect of over 50% in size
In short: as §1

[3] = A CellTox Green Cytotoxicity Assay to monitor cytotoxicity in HEK293 cells - 8 hour (AID 1224884); note: nearly all actives have a fitted effect of over 35% in size
In short: (§2)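 HEK293 cells, 600/well, were preincubated 5 hours and then exposed to compounds at 37 C for up to 40 hours. A cell-impermeant cyanine dye staining dead-cell DNA was read by fluorescence at 0, 8, 16, 24, 32 and 40 h time points.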

[4] = qHTS RealTime-Glo MT Cell Viability Assay in HepG2 cells - 16 hour (AID 1224885); note: nearly all actives have a fitted effect of over 50% in size
In short: (§3)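 Tox21 10K library screened in qHTS format on HepG2 cells carrying RealTime-Glo reagents. Compounds were added after a 5 h preincubation, and the luminescent signal from continuous culture was measured repeatedly during 40 h treatment.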

[5] = qHTS RealTime-Glo MT Cell Viability Assay in HEK293 cells - 24 hour (AID 1224886); note: top concentration of the series differs between compounds; nearly all actives have a fitted effect of over 50% in size
In short: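 Luminescence generated by NanoLuc from substrate produced by living HEK293 cells served as the viability signal. Each value reflects the reading at its stated time point during continuous 40 h compound exposure at 37 C.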

[6] = qHTS RealTime-Glo MT Cell Viability Assay in HEK293 cells - 8 hour (AID 1224887); note: top concentration of the series differs between compounds; nearly all actives have a fitted effect of over 50% in size
In short: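 600 cells/well were plated with the nonlytic NanoLuc/prosubstrate reagent, pre-incubated 5 h, then given 23 nL of compound in DMSO. Incubation at 37 C for 40 h, with luminescence from viable-cell-reduced substrate read repeatedly from 0 h.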

[7] = A CellTox Green Cytotoxicity Assay to monitor cytotoxicity in HEK293 cells - 16 hour (AID 1224888); note: nearly all actives have a fitted effect of over 35% in size
In short: as §2

[8] = qHTS RealTime-Glo MT Cell Viability Assay in HepG2 cells - 0 hour (AID 1224889); note: nearly all actives have a fitted effect of over 50% in size
In short: as §3

[9] = A CellTox Green Cytotoxicity Assay to monitor cytotoxicity in HepG2 cells - 8 hour (AID 1224890); note: nearly all actives have a fitted effect of over 45% in size
In short: as §1

[10] = qHTS assay to identify small molecule antagonists of the estrogen receptor alpha (ER-alpha) signaling pathway using the BG1 cell line in the presence of 0.1 nM 17-beta-estradiol - cell viability counter screen (AID 1259241); note: nearly all actives have a fitted effect of over 40% in size
In short: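 Following 5 days in phenol red-free medium with charcoal-stripped serum, VM7Luc4E2 cells received test compounds alongside 0.1 nM 17beta-estradiol (final) at 37C for 22 hr. Live cells were then quantified via protease-substrate fluorescence.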

[11] = qHTS assay to identify small molecule antagonists of the androgen receptor (AR) signaling pathway using the MDA cell line in the presence of 0.5 nM R1881 - cell viability counter screen (AID 1259242); note: nearly all actives have a fitted effect of over 45% in size
In short: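 MDA-kb2 cells (MMTV-luciferase, AR/GR responsive) were treated with compounds plus 0.5 nM R1881 (final) for 16 hr at 37C, 0% CO2. Viability was then read in the same wells as live-cell protease fluorescence (CellTiter-Fluor, 30 min).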

[12] = qHTS assay to identify small molecule phospholipidosis (PLD) inducers (AID 1259344; active = well fitted curve in the direction sought with a large enough effect; an effect the other way counts as inactive or inconclusive)
In short: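 Fluorescent phospholipid staining (LipidTOX Red) measured by automated microscopy in fixed HepG2 cells after 24 h treatment; nuclei counterstained with Hoechst 33342; amiodarone as reference inducer.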

[13] = qHTS assay to identify small molecule HDAC inhibitors (AID 1259364); note: top concentration of the series differs between compounds; nearly all actives have a fitted effect of over 45% in size
In short: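 Wild-type HCT-116 cells, plated overnight at 37 C, exposed to compounds 2 hr at 37 C; luminogenic HDAC-Glo substrate then added 30 min at room temperature. Luminescence reports relative endogenous class I/II HDAC activity.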

[14] = qHTS assay to identify small molecule HDAC inhibitors - cell viability counter screen (AID 1259365)
In short: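 HCT-116 wild-type, overnight attachment; 2hr drug exposure, 37C; CellTiter-Glo luminescent ATP readout after 30min RT.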

[15] = qHTS assay to identify small molecule agonists of the sonic hedgehog signaling (Shh) pathway - cell viability counter screen (AID 1259366); note: nearly all actives have a fitted effect of over 50% in size
In short: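 Compounds in DMSO were pin-transferred onto 3T3 Gli1-Luc cells that had settled 4hr; plates then stood 24hr at 37C and 5% CO2. One hour before the end, CellTiter-Fluor was added and fluorescence recorded.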

[16] = qHTS assay to identify small molecule antagonists of the sonic hedgehog signaling (Shh) pathway - cell viability counter screen (AID 1259367); note: nearly all actives have a fitted effect of over 55% in size
In short: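 Using CellTiter-Fluor, viability of Gli1-Luc reporter 3T3 cells is read by fluorescence in the wells used for the Shh luciferase assay. Treatment lasts 23 hr with conditioned medium, then reagent 1 hr at 37C.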

[17] = qHTS assay to identify small molecule agonists of the sonic hedgehog signaling (Shh) pathway (AID 1259368; calls by dose curve;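 note: NIH/3T3-derived 3T3Gli1-Luc cells carrying a stable Gli1-driven firefly luciferase reporter; series mostly up to about 92 µM; nearly all actives have a fitted effect of over 15% in size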)
In short: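 NIH/3T3-derived 3T3Gli1-Luc cells with stably integrated Gli1-driven firefly luciferase, 2,000 cells/well, compounds added after 4 hr. Incubated 24 hr at 37C, 5% CO2; luminescence read after 30 min with luciferase reagent at room temperature.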

[18] = qHTS assay to identify small molecule antagonists of the sonic hedgehog signaling (Shh) pathway (AID 1259369; calls by dose curve; note: nearly all actives have a fitted effect of over 45% in size)
In short: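 NIH/3T3-derived Gli1-Luc reporter cells plated 4 h, dosed with compound, then stimulated with conditioned medium for 24 h at 37 C. Firefly luciferase luminescence read after 30 min with detection reagent at room temperature.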

[19] = target: Estrogen receptor (Homo sapiens) (UniProt P03372); assay: qHTS assay to identify small molecule antagonists of the estrogen receptor alpha (ER-alpha) signaling pathway using the BG1 cell line in the presence of 0.1 nM 17-beta-estradiol (AID 1259244); note: nearly all actives have a fitted effect of over 50% in size
In short: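 VM7Luc4E2 cells (endogenous full-length ER-alpha, 4×ERE-luciferase), kept 5 days in phenol red-free, charcoal-stripped FBS medium; 4,000 cells/well. Compounds added with 0.1 nM (final) 17beta-estradiol, 22 hr at 37C; luminescence read with ONE-Glo after 30 min.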

Measured: Potency

Chain of Estrogen receptor (Homo sapiens) (P03372 whole entry, looked up): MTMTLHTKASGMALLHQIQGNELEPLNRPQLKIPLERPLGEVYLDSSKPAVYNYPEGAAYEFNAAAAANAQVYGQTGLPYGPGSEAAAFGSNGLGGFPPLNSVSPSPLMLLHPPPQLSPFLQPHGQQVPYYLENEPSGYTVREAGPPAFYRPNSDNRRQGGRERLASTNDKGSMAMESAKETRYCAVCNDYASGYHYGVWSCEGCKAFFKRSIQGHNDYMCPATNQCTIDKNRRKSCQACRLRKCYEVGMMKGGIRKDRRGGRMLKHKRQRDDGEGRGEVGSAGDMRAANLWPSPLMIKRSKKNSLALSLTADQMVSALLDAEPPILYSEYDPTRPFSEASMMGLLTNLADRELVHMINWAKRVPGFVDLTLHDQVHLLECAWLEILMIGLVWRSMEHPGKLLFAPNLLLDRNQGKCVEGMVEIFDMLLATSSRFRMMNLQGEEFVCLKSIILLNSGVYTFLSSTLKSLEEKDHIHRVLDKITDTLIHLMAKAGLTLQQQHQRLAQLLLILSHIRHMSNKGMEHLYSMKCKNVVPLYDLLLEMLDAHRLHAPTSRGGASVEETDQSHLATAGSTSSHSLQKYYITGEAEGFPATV

NC/C=C/C(=O)O
not listed: [19]
inactive: all other assays above

CCOc1ccc(OCC)c(Cl)c1
not listed: [7] | [12]
inactive: all other assays above

CC1(C)C(=O)N(Cl)C(=O)N1Br
not listed: [12] | [19]
inactive: all other assays above

C1CSCCS1
not listed: [12] | [17] | [19]
inactive: all other assays above

Nc1ccc2ccccc2c1S(=O)(=O)O
not listed: [12] | [17] | [19]
inactive: all other assays above

C=Cc1ccccc1
not listed: [17] | [19]
inactive: all other assays above

COc1cc(Cl)ccc1Cl
not listed: [12] | [19]
inactive: all other assays above

CCCCC(=O)O[C@]1(C(=O)CO)[C@H](C)C[C@H]2[C@@H]3CCC4=CC(=O)C=C[C@]4(C)[C@@]3(F)[C@@H](O)C[C@@]21C
not listed: [8] | [19]
inactive: all other assays above
